# Bioassay records from PubChem.
# ELG1 DNA repair = ELG1-dependent DNA repair inhibition | HEK293T ELG1-luciferase reporter, luminescence, 16 h; DNA damage induced by 5-fluorouridine | Potency, µM (doses to about 46.1 µM), inactives show top-dose activity change, negative = inhibition, most hits filed as inhibitors | 330,000 tested, 2.3% active | AID 504467; further: nearly all actives have a fitted effect of over 55% in size
#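 DMSO vehicle served as the neutral condition. Each well held 2,000 cells given 5-fluorouridine plus compound; after 16 hr at 37 °C/5% CO2, ONE-Glo was added and luciferase measured 30 min later.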
# ALOX12 inh = inhibitors of human 12S-lipoxygenase ALOX12; AID 1671190; P18054; purified 12hLO, xylenol orange hydroperoxide absorbance; 580,000 tested, 1.1% active; Potency, µM (doses to about 108 µM), without a hit: top-dose activity change, negative = inhibition, usual class: inhibitors
#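 Hydroperoxide product was detected by ferrous iron/xylenol orange as the 573 to 405 nm absorbance ratio. Arachidonic acid at 40 uM (final) was turned over for 30 min at room temperature by 150 nM human 12hLO, pH 7.0 Hepes buffer, after 15 min compound preincubation.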
# TDP1 cell CPT = growth inhibition of DT40 Tdp1-/-;hTDP1 cells with camptothecin (screen for TDP1 inhibitors). chicken DT40 Tdp1-/-;hTDP1 cells + 20 nM CPT, ATP luminescence, 48 h. Potency, µM (doses to about 46.2 µM), for the others: at the top dose activity change, negative = growth inhibition, hits mostly inhibitors. 420,000 tested, 12% active. AID 686979; further: nearly all actives have a fitted effect of over 55% in size
#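 Chicken DT40 Tdp1-/- cells stably complemented with human TDP1 were seeded at 400 cells/well in medium containing 20 nM camptothecin, exposed to pin-transferred compounds, and grown at 37 °C for at least 48 hr. Viability was read as ATP luminescence.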
# DT40 TDP1 no CPT = qHTS for Inhibitors of human tyrosyl-DNA phosphodiesterase 1 (TDP1): qHTS in cells in absence of CPT; DT40 Tdp1-/- hTDP1 cells, no CPT, ATP luminescence, 48 h; Potency, µM (series often up to 46.2 µM), for inactives: top-dose activity change, negative = growth inhibition, usual class: inhibitors; 420,000 tested, 15% active; AID 686978, 2013; further: nearly all actives have a fitted effect of over 55% in size
#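 Compound effects on proliferation are scored in DT40 Tdp1-/-;hTDP1 cells in the absence of CPT. ATP levels (CellTiter-Glo luminescence) are recorded after a ≥48 hr, 37 °C incubation.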
# VP16 counter = inhibits Gal4-VP16 luciferase reporter, ROR gamma counter-screen; Potency, µM (highest dose often 53.6 µM), for inactives: at the highest dose activity, negative = inhibition, hits mostly inhibitors; 310,000 tested, 3.5% active; AID 2546; Drosophila S2 Gal4-VP16 UAS-luciferase, luminescence, 20 h;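 further: Gal4-VP16 expression switched on by copper sulfate through the metallothionein promoter; nearly all actives have a fitted effect of over 50% in size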
# RORg inh = blocks mouse ROR gamma transcriptional activity; P51450; Drosophila S2 Gal4-RORgamma UAS-luciferase reporter, 20 h; Potency, µM (doses to about 53.6 µM), for inactives: at the top dose activity change, negative = inhibition, usual class: inhibitors; 310,000 tested, 5.4% active; further: nearly all actives have a fitted effect of over 60% in size
# Target sequence (P51450 whole entry, looked up, the tested form may be a part): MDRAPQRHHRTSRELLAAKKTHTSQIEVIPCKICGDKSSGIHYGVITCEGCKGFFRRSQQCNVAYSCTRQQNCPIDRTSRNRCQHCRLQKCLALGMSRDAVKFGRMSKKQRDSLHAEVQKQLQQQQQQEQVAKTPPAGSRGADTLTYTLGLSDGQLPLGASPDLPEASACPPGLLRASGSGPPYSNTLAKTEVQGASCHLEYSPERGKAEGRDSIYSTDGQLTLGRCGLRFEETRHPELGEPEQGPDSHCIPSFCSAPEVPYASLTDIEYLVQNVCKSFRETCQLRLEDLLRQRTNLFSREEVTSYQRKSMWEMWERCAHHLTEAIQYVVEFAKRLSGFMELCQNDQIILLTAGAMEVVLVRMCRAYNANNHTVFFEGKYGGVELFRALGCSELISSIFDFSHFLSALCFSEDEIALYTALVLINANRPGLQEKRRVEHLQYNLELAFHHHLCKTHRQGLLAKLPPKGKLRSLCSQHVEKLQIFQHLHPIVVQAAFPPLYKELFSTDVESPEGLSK
#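 Stably transfected Drosophila Schneider cells are the test system, with ROR gamma fused to Gal4 and luciferase under UAS control; luminescence is read after 20 hr of 700 uM copper sulfate induction at ambient temperature.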
# Numbers without * were called inactive; ? = inconclusive; · = not tested or not shown; [ ] = remark or other dose. The list is not random: actives were taken first. Their share in the collection is about 15%. The call rests on the fitted dose curve; in most records, active means well fitted curve in the direction sought with a large enough effect; inconclusive means small, poorly fitted or top-dose-only effect, or another doubt; inactive means no such curve, though single readings can be large; an effect the other way counts as inactive or inconclusive. On the % scale 0 is the no-effect control and ±100 the full control effect; potency means the concentration at half of the fitted maximal effect.
SMILES,ELG1 DNA repair,ALOX12 inh,TDP1 cell CPT,DT40 TDP1 no CPT,VP16 counter,RORg inh
Cc1ccc(C)c(NC(=O)CSc2ccc3nc(-c4ccccc4)cn3n2)c1,·,1%,?,?,·,·
Cc1ccnc(N2CCCC(C(=O)Nc3ccc(C)c(C)c3)C2)n1 (centres undefined),-22%,-20%,9.2µM*,?,1%,0%
O=C(N/N=C/c1cccs1)c1cc(-c2ccc(Cl)s2)[nH]n1,5%,5%,-13%,?,7.9µM*,10µM*
Cc1cc(N2C(=O)C(=O)/C(=C(/O)c3ccccc3)C2c2cccs2)no1 (centres undefined),0%,-13%,0%,3%,1%,-9%
Cc1ccccc1NC(=O)CSc1nc2ccc(NC(=O)c3cccs3)cc2s1,·,-12%,?,21µM*,·,·
CC1CCCC/C1=N\NC(=S)NCCc1ccccc1 (centres undefined),-3%,-11%,?,?,1.8µM*,0.35µM*
CC(=O)N1c2ccc(S(=O)(=O)NCCC(=O)Nc3ccc(C)c(F)c3)cc2CC1C (centres undefined),-1%,-11%,?,21µM*,-11%,24%
C[C@@H](NS(=O)(=O)c1ccccc1)c1onc(-c2ccc(F)cc2)c1C(=O)O,·,-16%[176 µM],·,·,·,·
Cc1cccc(-c2nc3cc(NC(=O)c4ccc(C)c([N+](=O)[O-])c4)ccc3o2)c1,·,-28%,·,·,·,·
O=C(CCc1c(-c2ccc(F)cc2)[nH]c2ccccc12)NC1CC1,·,20%,·,·,·,·
O=C(CCC[C@H]1NC[C@@H]2C[C@H]1CN(Cc1ccccc1)C2)NCCc1ccncc1,·,14%,·,·,·,·
COc1ccccc1Cn1c(CCCO)nc2ccccc21,-18%,-7%,?,-22%,13%,-31%
CS(=O)(=O)Nc1ccccc1CNC(=O)CCS(=O)(=O)C1CCCC1,·,-27%,·,·,·,·
CCCCCc1c(-c2cccc(Cl)c2)ncn1CCc1ccccc1OC,·,-20%,23µM*,23µM*,·,·
COc1cc(C)nc(OCCNC(=O)COc2ccc(Cl)cc2C)n1,-7%,0%,16µM*,21µM*,·,3%[0.365 µM]
Cc1ccc(-c2nnn(CC(=O)N(Cc3ccco3)C(C(=O)NC(C)(C)C)c3ccc(C)o3)n2)o1 (centres undefined),-8%,-7%,16µM*,21µM*,1%,25%
O=C(OCCOC(=O)c1cccs1)c1cccs1,·,3%,·,·,·,·
COc1cc(-n2cnnn2)cc(-n2ccnc2-c2cc3n(n2)CCCNC3)c1,·,141%,·,·,·,·
COc1ccc(C(=O)CNc2ccc3ccccc3c2)cc1,?,-13%,-8%,?,?,13µM*
COCOc1cccc(CN2CCC2(C)C(=O)Nc2cc(OC)ccc2OC)c1 (centres undefined),·,1%,26µM*,?,·,·
Cc1ccc(CN2CCCC(c3nn(-c4ccc(Cl)cc4)c(=O)[nH]3)C2)cc1 (centres undefined),·,18µM*,·,·,·,·
O=C(CSc1nc2ccc(NC(=O)c3ccc(F)cc3)cc2s1)NCc1ccccc1,·,54%,·,·,·,·
CCN(CCO)c1ccc(Nc2cc(-c3ccc(-c4ccccc4)cc3)ncn2)cc1,·,11µM*,18µM*,15µM*,·,·
O=C(Nc1ccc2oc(-c3ccccc3F)nc2c1)c1ccc2c(c1)OCCO2,?,-5%,10µM*,15µM*,6%,36%
O=C1c2ccccc2C(Nc2ccccc2)N1Cc1ccc2c(c1)OCO2 (centres undefined),?,0%,-1%,-13%,0%,39%
SMILES,ELG1 DNA repair,ALOX12 inh,TDP1 cell CPT,DT40 TDP1 no CPT,VP16 counter,RORg inh
Nc1c2c(nc3ccccc13)N(c1ccccc1)CC2,7%,?,15µM*,?,8%,0%
Cc1ccc(-c2noc(CCC(=O)NC3CCCc4ccccc43)n2)cc1 (centres undefined),?,0%,9.2µM*,2.3µM*,1%,-25%
CCN(Cc1nc2cc(OC)c(OC)cc2c(=O)[nH]1)C(=O)c1cccc(F)c1,·,13%,·,·,·,·
CCCOC(=O)Nc1ccc(N2CCCCC2)cc1,·,?,-12%,-14%,?,11µM*
COc1ccc2[nH]c(CNC(=O)C(c3ccc(F)cc3)N(C)C)cc2c1 (centres undefined),·,0%,·,·,·,·
CN(CC(=O)Nc1ccc(Cl)c(C(F)(F)F)c1)C(=O)/C=C/c1cccs1,-19%,?,?,23µM*,·,·
CCOC(=O)c1c(S(=O)(=O)N2CCCC(C(=O)NCc3ccccc3Cl)C2)c(C)n(C)c1C (centres undefined),·,?,-28%,-22%,·,·
O=[N+]([O-])c1cc(C(F)(F)F)cc([N+](=O)[O-])c1NCCNC(=S)Nc1ccc(Cl)c(Cl)c1,?,?,?,21µM*,?,?
O=C1OC[C@H]2CCCN2C(=O)[C@@H](CC(=O)N(CCO)Cc2ccccc2)C/C=C\CC[C@H]1Cc1ccc(F)cc1,?,-10%,16µM*,21µM*,·,·
O=C1N[C@H](Cc2ccccc2)COC(=O)[C@H](Cc2ccc(F)cc2)C/C=C\C[C@H]1CC(=O)N(CCO)Cc1ccccc1,-11%,-33%,?,?,·,·
COc1ccccc1CN(Cc1cc2cc(C)cc(C)c2[nH]c1=O)Cc1nnnn1CC1CCCO1 (centres undefined),?,-20%,?,23µM*,-4%,?
COc1ccc(CC(=O)N[C@H]2CCOC[C@H]2C2CCOCC2)c(OC)c1,·,42%,·,·,·,·
COc1ccc(C(=O)C(C)OC(=O)c2ccc3ccccc3n2)cc1 (centres undefined),·,-2%,·,·,·,·
CCOc1ccc(NC(=O)c2nn(-c3cc(OC)cc(OC)c3)c(=O)c3ccccc23)cc1,·,-1%,·,·,·,·
NC(=O)C1(N2CCCCC2)CCN(Cc2ccc(Br)cc2)CC1,?,36%,?,16µM*,-13%,54%
COc1ncccc1-c1cnc2[nH]cc(CC(=O)Nc3cccnc3)c2c1,·,38%[176 µM],·,·,·,·
COc1cccc(C(c2nnnn2CCc2ccccc2)N2CCN(c3ccccc3)CC2)c1OC (centres undefined),-25%,-23%,?,?,14%,5%
CCc1ccc(NC(=S)Nc2cc(C(=O)O)ccc2N2CC3CC(C2)c2cccc(=O)n2C3)cc1 (centres undefined),?,?,0%,3%,?,10µM*
CCCCCCCCCC[n+]1cc(Br)cc(Br)c1,·,·,0.79µM*,0.45µM*,·,·
